# Experimental data: PubChem BioAssay
# Values without a mark were called inactive. Calls of active or inactive are those of the source.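 The calls were made as follows, unless noted: active = inhibition above 50%; inactive = the rest.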
# Assay: antimalarial activity against Dd2 strain (AID 2302;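 active = growth inhibition above 50% at the single 2 µM test dose, taken to imply half-maximal potency below 2 µM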;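 also: 0% = DMSO untreated growth and 100% = chloroquine plus artemisinin killed control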)
# Conditions: P. falciparum Dd2 in RBCs, LDH growth readout, 72 h; at 2 µM; active compounds read high
row,Compound,growth inhibition
1,CCc1ccc(-c2nc3cc(NC(=O)c4cc([N+](=O)[O-])cc([N+](=O)[O-])c4)ccc3o2)cc1,12%
2,O=C(/C=C/c1ccc([N+](=O)[O-])cc1)N1CCC(NS(=O)(=O)c2ccc(F)cc2)CC1,-2%
3,O=C(Nc1ccc(Cn2ncc(N3CCCNCC3)c(Cl)c2=O)cc1)Nc1cc(F)cc(C(F)(F)F)c1,44%
4,O=C(Cc1cccs1)NC(CCCN1CCC(Oc2cccc(Cl)c2)CC1)c1ccc(Cl)c(Cl)c1 (configuration not stated),70% (active)
5,NCC1CCCN1Cc1ccc(-c2ccc(-c3nc4ccc(C(F)(F)F)cc4[nH]3)s2)cc1 (configuration not stated),97% (active)
6,Cc1ccccc1Nc1nc(Nc2ccccc2)c2ccccc2n1,21%
7,O=C(C=NO)Nc1ccccc1[N+](=O)[O-],-2%
8,FC(F)(F)c1ccc2c(NCCc3ccccc3)ccnc2c1,9%
9,COc1ccc(-c2ccc(NC(=O)c3ccc(F)cc3)cc2)cc1CNC(C)C,28%
10,COc1ccccc1CCN(C)CCN1CCC(NC(=O)c2ccc(-c3ccc(C(F)(F)F)cc3)cc2)CC1,15%
11,FC(F)(F)c1ccc2nc(-c3ccc(-c4cccc(CNCCc5ccncc5)c4)s3)[nH]c2c1,95% (active)
12,CC(C)(C)C/C=C\c1ccc(C(=O)NCC2CC2)cc1,88% (active)
13,CCOc1ccc(S(=O)(=O)N(C)c2ccc(OCC(=O)Nc3nccs3)cc2)cc1,4%
14,CCOc1cc(C(=O)N[C@@H](Cc2ccccc2)[C@H](O)CNCc2cc(OC)cc(OC)c2)cc(N2CCCS2(=O)=O)c1,66% (active)
15,COc1ccc(CNc2nc(NCc3ccc(C(F)(F)F)cc3)c3cc(OC)c(OC)cc3n2)cc1OC,100% (active)
16,Cc1c(CNCCCNc2nc3cscc3[nH]2)sc(C(F)F)c1Br,11%
17,Cc1ccc(Nc2nccc(NCC(O)c3cccc(C(F)(F)F)c3)n2)cc1 (configuration not stated),74% (active)
18,Cc1ccccc1Nc1nc(NCCc2ccccc2)nc2ccccc12,18%
19,CCOC(=O)c1c(C)n(-c2ccccc2)c2ccc(OC(=O)COc3ccc(Cl)cc3Cl)cc12,87% (active)
20,CCc1cc2c3c(N)nc(N)nc3ccc2n1C(C)CC (configuration not stated),99% (active)
21,CCc1ccc(NC(=O)c2ccc(CN3CCCN(CCC(C)C)CC3)cc2)cc1,25%
22,Oc1ccccc1CN1CCCC(COC(c2ccc(F)cc2)c2ccc(F)cc2)C1 (configuration not stated),98% (active)
23,CC1CN(Cc2ccc(C#N)cc2)CCN1c1ccc(NC(=O)c2cccs2)cc1 (configuration not stated),89% (active)
24,O=C(Nc1ccccc1)N(Cc1ccccc1-c1cccc(CNCc2ccc3c(c2)OCO3)c1)C1CCN(Cc2ccccc2)CC1,64% (active)
25,COc1cc(CC2c3cc(O)c(Cl)cc3CCN2C)c(OC)cc1C (configuration not stated),88% (active)
26,COc1cc(NC(=O)/C=C/c2cc(F)cc(F)c2F)cc(OCCN2CCC(O)(c3ccccc3)CC2)c1,82% (active)
27,CC(Nc1nc(Nc2ccc(F)cc2)nc(SCC(N)=O)n1)c1ccccc1 (configuration not stated),87% (active)

# Assay: HepG2 cytotoxicity, primary screen, cytotoxicity control for P. falciparum antimalarial project, cell-based, ATP luminescence (AID 2303);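 also: 0% = DMSO wells and 100% = digitonin-killed cells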
# Conditions: HepG2 viability, 24-48 h, at 10 µM, active compounds read high
row,Compound,inhibition
1,Cc1nc(C(=O)N2CCCC[C@H]2CNC(=O)c2ccc(-c3ccc(N4CCCC4=O)cc3C)cc2)c(-c2ccc(F)cc2)s1,6%
2,CCCNc1nc(NCc2c(C)cccc2C)nc(NC(C)(C)C)n1,15%
3,COc1cc2c(cc1N1C[C@@H](C)N[C@@H](C)C1)N(C(=O)c1ccc(-c3ccc(-c4ncc[nH]4)cc3C)cc1)CC2,7%
4,CCc1cccc2sc(N3CCN(C(=O)c4ccc([N+](=O)[O-])o4)CC3)nc12,2%
5,O=S(=O)(Nc1cccc(CCN2CCC(N3CCCCC3)CC2)c1)c1ccccc1C(F)(F)F,21%
6,O=C(c1cccs1)N1CCN(c2ccc([N+](=O)[O-])c(NC3CC3)c2)CC1,-5%
7,Oc1cc(Nc2ccnc3cc(-c4ccc(CN5CCCCC5)o4)c(Cl)cc23)c(Cl)cc1F,-10%
8,O=[N+]([O-])c1ccc(NC(=NCCOc2ccccc2)Nc2ccccc2Br)c(O)c1,6%
9,COc1ccccc1N1CCN(CCCCNC(=O)c2ccc(NC(=O)c3ccc(C(F)(F)F)cc3)cc2)CC1,25%
10,COc1cc2ncnc(NCCc3ccccc3Cl)c2cc1OC,0%
11,O=C(CCc1cnc[nH]1)Nc1cccc(-c2ccc(-c3nc4ccc(F)cc4[nH]3)cc2)c1,18%
12,CNC(=O)NC1=NC(C)(C)N(OCCCOc2cc(Cl)c(Cl)cc2Cl)C(N)=N1,7%
13,CC(Cc1ccc(OCCN2CCN(c3cccc(Cl)c3)CC2)cc1)NCC(O)c1cccc(C(F)(F)F)c1 (configuration not stated),100% (active)
14,CCc1ccc(-c2nc3cc(NC(=O)c4cc([N+](=O)[O-])cc([N+](=O)[O-])c4)ccc3o2)cc1,12%
15,O=C(/C=C/c1ccc([N+](=O)[O-])cc1)N1CCC(NS(=O)(=O)c2ccc(F)cc2)CC1,-7%
16,O=C(Nc1ccc(Cn2ncc(N3CCCNCC3)c(Cl)c2=O)cc1)Nc1cc(F)cc(C(F)(F)F)c1,35%
17,O=C(Cc1cccs1)NC(CCCN1CCC(Oc2cccc(Cl)c2)CC1)c1ccc(Cl)c(Cl)c1 (configuration not stated),39%
18,NCC1CCCN1Cc1ccc(-c2ccc(-c3nc4ccc(C(F)(F)F)cc4[nH]3)s2)cc1 (configuration not stated),31%
19,Cc1ccccc1Nc1nc(Nc2ccccc2)c2ccccc2n1,19%
20,O=C(C=NO)Nc1ccccc1[N+](=O)[O-],-14%

row,Compound,inhibition
1,FC(F)(F)c1ccc2c(NCCc3ccccc3)ccnc2c1,14%
2,COc1ccc(-c2ccc(NC(=O)c3ccc(F)cc3)cc2)cc1CNC(C)C,24%
3,COc1ccccc1CCN(C)CCN1CCC(NC(=O)c2ccc(-c3ccc(C(F)(F)F)cc3)cc2)CC1,46%
4,FC(F)(F)c1ccc2nc(-c3ccc(-c4cccc(CNCCc5ccncc5)c4)s3)[nH]c2c1,20%
5,CC(C)(C)C/C=C\c1ccc(C(=O)NCC2CC2)cc1,0%
6,CCOc1ccc(S(=O)(=O)N(C)c2ccc(OCC(=O)Nc3nccs3)cc2)cc1,8%
7,CCOc1cc(C(=O)N[C@@H](Cc2ccccc2)[C@H](O)CNCc2cc(OC)cc(OC)c2)cc(N2CCCS2(=O)=O)c1,-5%
8,COc1ccc(CNc2nc(NCc3ccc(C(F)(F)F)cc3)c3cc(OC)c(OC)cc3n2)cc1OC,80% (active)
9,Cc1c(CNCCCNc2nc3cscc3[nH]2)sc(C(F)F)c1Br,1%
10,Cc1ccc(Nc2nccc(NCC(O)c3cccc(C(F)(F)F)c3)n2)cc1 (configuration not stated),19%
11,Cc1ccccc1Nc1nc(NCCc2ccccc2)nc2ccccc12,32%
12,CCOC(=O)c1c(C)n(-c2ccccc2)c2ccc(OC(=O)COc3ccc(Cl)cc3Cl)cc12,11%
13,CCc1cc2c3c(N)nc(N)nc3ccc2n1C(C)CC (configuration not stated),73% (active)
14,CCc1ccc(NC(=O)c2ccc(CN3CCCN(CCC(C)C)CC3)cc2)cc1,48%
15,Oc1ccccc1CN1CCCC(COC(c2ccc(F)cc2)c2ccc(F)cc2)C1 (configuration not stated),19%
16,CC1CN(Cc2ccc(C#N)cc2)CCN1c1ccc(NC(=O)c2cccs2)cc1 (configuration not stated),8%
17,O=C(Nc1ccccc1)N(Cc1ccccc1-c1cccc(CNCc2ccc3c(c2)OCO3)c1)C1CCN(Cc2ccccc2)CC1,35%
18,COc1cc(CC2c3cc(O)c(Cl)cc3CCN2C)c(OC)cc1C (configuration not stated),10%
19,COc1cc(NC(=O)/C=C/c2cc(F)cc(F)c2F)cc(OCCN2CCC(O)(c3ccccc3)CC2)c1,54% (active)
20,CC(Nc1nc(Nc2ccc(F)cc2)nc(SCC(N)=O)n1)c1ccccc1 (configuration not stated),14%
